Source: the supplement of paper PMC10849652
Targets with a hit are over-represented here; the source holds about 8,800 in all. About 0.5% of all pairs of compound and target were hits.

Tests used:
Experiment in all cases: log2 fold change, soluble protein after heating vs DMSO (PISA); higher = thermal stabilisation; K562 lysate, 10 uM; active = over 0.2 and 3.5 SD of the protein, either way, in both replicates (recomputed)
vemurafenib = compound: CCCS(=O)(=O)Nc1ccc(F)c(C(=O)c2c[nH]c3ncc(-c4ccc(Cl)cc4)cc23)c1F [vemurafenib]
Method in brief: (§1)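 K562 pellets were dounce-homogenised in PBS pH 7.4 containing 1 mM MgCl2, and the crude extract, at 1 mg/mL protein, was exposed to 10 μM compound for 30 min. Aliquots were heated for 3 min across 48°C-58°C, pooled, brought to 0.5% NP-40 at 4°C and spun at 21,000xg for 90 min, with the supernatant taken as soluble protein. TMTpro 16plex LC-MS/MS with equalised channel sums quantified that protein. Values are log-two fold changes in thermal stability relative to solvent controls, taken from duplicates.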

[1] = compound: CCCS(=O)(=O)Nc1ccc(F)c(C(=O)c2c[nH]c3ncc(Cl)cc23)c1F
Method in brief: as §1

barasertib = compound: CCN(CCCOc1ccc2c(Nc3cc(CC(=O)Nc4cccc(F)c4)[nH]n3)ncnc2c1)CCOP(=O)(O)O [barasertib]
Method in brief: as §1

volasertib = compound: CC[C@@H]1C(=O)N(C)c2cnc(Nc3ccc(C(=O)N[C@H]4CC[C@H](N5CCN(CC6CC6)CC5)CC4)cc3OC)nc2N1C(C)C [volasertib]
Method in brief: as §1

[2] = compound: CCn1c(C(=O)N(C2CC2)C2CC2)cc2c3c(ncn3C)c(Nc3cc(C)n(C)n3)nc21
Method in brief: as §1

saracatinib = compound: CN1CCN(CCOc2cc(OC3CCOCC3)c3c(Nc4c(Cl)ccc5c4OCO5)ncnc3c2)CC1 [saracatinib]
Method in brief: as §1

sotrastaurin = compound: CN1CCN(c2nc(C3=C(c4c[nH]c5ccccc45)C(=O)NC3=O)c3ccccc3n2)CC1 [sotrastaurin]
Method in brief: as §1

Tubastatin A = compound: CN1CCc2c(c3ccccc3n2Cc2ccc(C(=O)NO)cc2)C1 [Tubastatin A]
Method in brief: as §1

[3] = compound: CNC(=O)C1=CC=CC=C1NC2=NC(=NC=C2Cl)NC3=C(C=C(C=C3)N4CCOCC4)OC
Method in brief: as §1

defactinib = compound: CNC(=O)c1ccc(Nc2ncc(C(F)(F)F)c(NCc3nccnc3N(C)S(C)(=O)=O)n2)cc1 [defactinib]
Method in brief: as §1

[4] = compound: CNc1nc(-c2ccc3c(N)n[nH]c3c2)cc(N2C[C@@H](C(=O)NC3CCCCC3)CC[C@H]2C)n1
Method in brief: as §1

alisertib = compound: COc1cc(Nc2ncc3c(n2)-c2ccc(Cl)cc2C(c2c(F)cccc2OC)=NC3)ccc1C(=O)O [alisertib]
Method in brief: as §1

[5] = compound: COc1cc2nc(-c3cc(F)ccc3O)nc(N[C@@H]3CNC[C@H]3C(C)(C)O)c2cc1OC
Method in brief: as §1

gefitinib = compound: COc1cc2ncnc(Nc3ccc(F)c(Cl)c3)c2cc1OCCCN1CCOCC1 [gefitinib]
Method in brief: as §1

[6] = compound: CC[C@@H]1C(=O)N(C)c2cnc(Nc3ccc(C(=O)NC4CCN(C)CC4)cc3OC)nc2N1C1CCCC1
Method in brief: as §1

encorafenib = compound: COC(=O)N[C@@H](C)CNc1nccc(-c2cn(C(C)C)nc2-c2cc(Cl)cc(NS(C)(=O)=O)c2F)n1 [encorafenib]
Method in brief: as §1

[7] = compound: COC(=O)[C@H](CCSC)NC(=O)C1=C(C=C(C=C1)NC[C@H](CS)N)C2=CC=CC=C2
Method in brief: as §1

[8] = compound: CCn1cc(-c2ccnc3[nH]c(-c4cccc(CN(C)C)c4)cc23)c(-c2ccc(NC(=O)N(C)C)cc2)n1
Method in brief: as §1

[9] = compound: CN1CCC(CNc2ccc3ncc(-c4cccc(OC(F)(F)F)c4)n3n2)CC1
Method in brief: as §1

alvocidib = compound: CN1CC[C@H](c2c(O)cc(O)c3c(=O)cc(-c4ccccc4Cl)oc23)[C@H](O)C1 [alvocidib]
Method in brief: as §1

Measured: log2 fold change

TTC37 (UniProt Q6PGP7)
Sequence of UniProt Q6PGP7 (Q6PGP7 whole entry, looked up): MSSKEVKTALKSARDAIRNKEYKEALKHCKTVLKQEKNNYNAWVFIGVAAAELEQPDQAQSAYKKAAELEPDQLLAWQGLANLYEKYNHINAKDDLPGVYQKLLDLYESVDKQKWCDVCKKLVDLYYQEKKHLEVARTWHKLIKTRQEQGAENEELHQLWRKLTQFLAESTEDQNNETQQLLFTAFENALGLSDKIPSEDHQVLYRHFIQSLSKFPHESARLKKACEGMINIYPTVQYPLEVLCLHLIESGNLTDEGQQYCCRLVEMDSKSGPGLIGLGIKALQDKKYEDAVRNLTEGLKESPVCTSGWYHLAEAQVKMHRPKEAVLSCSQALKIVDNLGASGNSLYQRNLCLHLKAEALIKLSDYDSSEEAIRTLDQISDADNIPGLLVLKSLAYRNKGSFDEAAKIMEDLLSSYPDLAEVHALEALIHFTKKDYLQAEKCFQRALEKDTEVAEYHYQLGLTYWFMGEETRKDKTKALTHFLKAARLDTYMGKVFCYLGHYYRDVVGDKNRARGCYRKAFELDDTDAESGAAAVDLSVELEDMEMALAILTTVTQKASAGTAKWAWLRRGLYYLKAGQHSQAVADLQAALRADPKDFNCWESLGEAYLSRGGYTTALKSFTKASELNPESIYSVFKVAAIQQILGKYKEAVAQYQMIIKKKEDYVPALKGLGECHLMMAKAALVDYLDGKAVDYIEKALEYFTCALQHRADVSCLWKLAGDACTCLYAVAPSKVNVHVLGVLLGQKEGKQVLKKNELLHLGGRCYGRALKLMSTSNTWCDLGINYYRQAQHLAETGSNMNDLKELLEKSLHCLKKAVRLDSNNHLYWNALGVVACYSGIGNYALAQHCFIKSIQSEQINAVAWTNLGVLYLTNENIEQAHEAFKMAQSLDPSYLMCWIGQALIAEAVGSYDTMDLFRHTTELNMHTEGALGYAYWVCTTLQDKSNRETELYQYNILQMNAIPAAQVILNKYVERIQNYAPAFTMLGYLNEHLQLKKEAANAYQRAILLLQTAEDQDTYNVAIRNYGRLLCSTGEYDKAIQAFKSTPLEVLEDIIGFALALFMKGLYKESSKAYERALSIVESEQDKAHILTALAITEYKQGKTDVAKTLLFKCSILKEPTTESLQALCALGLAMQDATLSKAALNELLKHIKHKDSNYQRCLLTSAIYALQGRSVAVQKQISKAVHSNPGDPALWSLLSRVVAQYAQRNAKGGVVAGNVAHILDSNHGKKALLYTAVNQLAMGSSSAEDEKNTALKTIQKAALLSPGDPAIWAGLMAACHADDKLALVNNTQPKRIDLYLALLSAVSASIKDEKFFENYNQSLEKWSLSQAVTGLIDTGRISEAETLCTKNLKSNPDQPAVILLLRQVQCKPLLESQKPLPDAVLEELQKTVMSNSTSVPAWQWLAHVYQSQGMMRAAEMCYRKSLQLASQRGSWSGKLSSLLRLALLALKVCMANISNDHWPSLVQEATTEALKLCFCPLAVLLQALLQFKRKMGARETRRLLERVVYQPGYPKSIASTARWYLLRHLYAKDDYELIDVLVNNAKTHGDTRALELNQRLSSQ
inactive: vemurafenib 0.053 | [1] -0.068 | barasertib 0.018 | volasertib 0.011 | [2] 0.045 | saracatinib 0.013 | sotrastaurin -0.019 | Tubastatin A 0.072 | [3] -0.13 | defactinib -0.061 | [4] 0.185 | alisertib 0.032 | [5] 0.043 | gefitinib 0.081

TEC (UniProt P42680)
Sequence of UniProt P42680 (P42680 whole entry, looked up): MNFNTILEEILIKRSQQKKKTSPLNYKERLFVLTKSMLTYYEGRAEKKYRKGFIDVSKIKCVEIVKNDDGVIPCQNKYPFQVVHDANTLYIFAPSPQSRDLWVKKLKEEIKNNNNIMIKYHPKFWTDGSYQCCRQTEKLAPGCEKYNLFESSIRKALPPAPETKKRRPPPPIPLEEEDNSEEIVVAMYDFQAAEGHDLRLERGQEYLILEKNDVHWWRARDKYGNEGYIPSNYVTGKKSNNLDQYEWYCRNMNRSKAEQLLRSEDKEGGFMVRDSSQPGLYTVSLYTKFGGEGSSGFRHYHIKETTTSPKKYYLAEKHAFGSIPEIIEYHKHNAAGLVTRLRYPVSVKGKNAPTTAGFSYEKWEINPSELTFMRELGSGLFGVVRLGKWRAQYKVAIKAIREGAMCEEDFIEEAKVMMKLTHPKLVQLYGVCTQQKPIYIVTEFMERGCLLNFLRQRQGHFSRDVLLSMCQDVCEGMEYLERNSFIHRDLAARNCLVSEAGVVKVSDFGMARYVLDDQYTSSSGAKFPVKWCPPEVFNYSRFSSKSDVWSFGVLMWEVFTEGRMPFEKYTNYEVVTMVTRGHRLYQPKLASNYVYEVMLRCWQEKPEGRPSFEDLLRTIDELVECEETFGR
inactive: vemurafenib -0.081 | [1] -0.119 | [6] -0.054 | volasertib 0.14 | defactinib 0.07 | encorafenib -0.044 | [7] -0.036 | alisertib -0.086 | [5] -0.028 | gefitinib -0.027

UBXN6 (UniProt Q9BZV1)
Sequence of UniProt Q9BZV1 (Q9BZV1 whole entry, looked up): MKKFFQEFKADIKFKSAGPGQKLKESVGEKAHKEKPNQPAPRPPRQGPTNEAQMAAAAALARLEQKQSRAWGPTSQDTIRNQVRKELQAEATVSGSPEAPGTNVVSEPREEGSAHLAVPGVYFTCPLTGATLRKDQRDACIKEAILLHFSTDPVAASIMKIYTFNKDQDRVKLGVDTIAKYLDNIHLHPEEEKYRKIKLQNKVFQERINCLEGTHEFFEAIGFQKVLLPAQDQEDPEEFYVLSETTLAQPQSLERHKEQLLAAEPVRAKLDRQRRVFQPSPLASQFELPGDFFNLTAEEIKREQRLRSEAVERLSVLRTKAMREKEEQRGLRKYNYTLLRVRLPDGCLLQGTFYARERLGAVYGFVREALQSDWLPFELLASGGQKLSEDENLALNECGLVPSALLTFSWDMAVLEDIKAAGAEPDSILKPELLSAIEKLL
inactive: vemurafenib 0.046 | [1] -0.192 | barasertib -0.007 | [6] -0.025 | volasertib -0.075 | [2] -0.001 | [8] 0.008 | [9] -0.015 | saracatinib -0.03 | sotrastaurin 0.025 | alvocidib 0.014 | Tubastatin A -0.087 | [3] 0.03 | defactinib -0.019 | [4] 0.055 | encorafenib 0.042 | [7] 0.104 | alisertib 0.017 | [5] 0.006 | gefitinib 0.006

TBK1 (UniProt Q9UHD2)
Sequence of UniProt Q9UHD2 (Q9UHD2 whole entry, looked up): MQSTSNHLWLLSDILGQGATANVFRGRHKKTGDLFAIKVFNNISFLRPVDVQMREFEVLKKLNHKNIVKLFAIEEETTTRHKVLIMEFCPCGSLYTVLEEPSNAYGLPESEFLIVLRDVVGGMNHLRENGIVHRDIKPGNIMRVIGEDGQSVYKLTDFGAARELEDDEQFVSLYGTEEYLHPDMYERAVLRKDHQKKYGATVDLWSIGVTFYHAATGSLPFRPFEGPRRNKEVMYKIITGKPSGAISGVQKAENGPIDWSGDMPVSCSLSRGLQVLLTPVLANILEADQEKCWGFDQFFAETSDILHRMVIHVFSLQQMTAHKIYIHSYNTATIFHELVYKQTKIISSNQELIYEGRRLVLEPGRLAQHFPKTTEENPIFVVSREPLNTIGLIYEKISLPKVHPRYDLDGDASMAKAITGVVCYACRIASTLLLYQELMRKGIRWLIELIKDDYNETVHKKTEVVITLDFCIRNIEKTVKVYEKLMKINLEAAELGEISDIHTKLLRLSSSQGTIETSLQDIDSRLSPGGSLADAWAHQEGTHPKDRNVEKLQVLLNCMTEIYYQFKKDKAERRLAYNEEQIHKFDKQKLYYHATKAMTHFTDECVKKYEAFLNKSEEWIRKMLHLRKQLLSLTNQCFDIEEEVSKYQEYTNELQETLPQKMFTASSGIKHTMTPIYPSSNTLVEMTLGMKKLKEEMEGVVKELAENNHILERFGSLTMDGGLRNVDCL
inactive: vemurafenib 0.008 | [1] 0.002 | barasertib -0.03 | [6] -0.058 | volasertib -0.064 | [2] -0.021 | [8] 0.216 | [9] 0.079 | saracatinib -0.029 | sotrastaurin -0.045 | Tubastatin A -0.16 | defactinib 0.328 | [4] -0.035 | encorafenib 0.014 | [7] -0.293 | alisertib 0.039 | [5] -0.007 | gefitinib -0.032
active: [3] 0.528

TMEM167B (UniProt Q9NRX6)
Sequence of UniProt Q9NRX6 (Q9NRX6 whole entry, looked up): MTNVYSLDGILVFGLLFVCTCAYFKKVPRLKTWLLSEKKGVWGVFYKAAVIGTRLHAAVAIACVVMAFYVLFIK
inactive: vemurafenib 0.058 | [1] -0.057 | barasertib -0.009 | [6] 0.053 | volasertib 0.038 | [2] -0.028 | [9] 0.086 | sotrastaurin 0.056 | alvocidib -0.167 | Tubastatin A -0.028 | [3] 0.06 | defactinib 0.015 | encorafenib 0.026 | [7] -0.022 | alisertib 0.012 | [5] 0.032 | gefitinib 0.032
active: [8] -0.472

TMC1 (UniProt Q8TDI8)
Sequence of UniProt Q8TDI8 (Q8TDI8 whole entry, looked up): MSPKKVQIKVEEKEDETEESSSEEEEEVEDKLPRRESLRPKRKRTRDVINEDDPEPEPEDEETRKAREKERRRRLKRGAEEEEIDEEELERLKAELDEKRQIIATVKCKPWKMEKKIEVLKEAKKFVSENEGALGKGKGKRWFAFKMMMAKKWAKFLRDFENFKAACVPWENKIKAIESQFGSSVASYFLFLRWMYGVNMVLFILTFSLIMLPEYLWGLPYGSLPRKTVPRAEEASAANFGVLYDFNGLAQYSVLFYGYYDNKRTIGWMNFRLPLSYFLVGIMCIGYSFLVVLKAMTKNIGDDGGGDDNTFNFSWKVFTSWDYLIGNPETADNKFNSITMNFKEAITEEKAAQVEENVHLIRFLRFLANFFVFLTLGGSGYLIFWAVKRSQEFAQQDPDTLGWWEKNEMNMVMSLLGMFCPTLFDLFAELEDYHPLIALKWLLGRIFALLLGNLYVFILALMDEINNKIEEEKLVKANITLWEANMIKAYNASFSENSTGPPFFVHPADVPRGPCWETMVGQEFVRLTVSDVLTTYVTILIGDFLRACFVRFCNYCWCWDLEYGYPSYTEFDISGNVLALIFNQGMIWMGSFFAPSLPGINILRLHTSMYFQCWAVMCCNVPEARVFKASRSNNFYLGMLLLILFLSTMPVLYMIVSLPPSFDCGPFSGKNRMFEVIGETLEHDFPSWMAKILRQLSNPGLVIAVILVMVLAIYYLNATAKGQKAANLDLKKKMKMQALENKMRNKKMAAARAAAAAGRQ
inactive: vemurafenib 0.089 | [1] -0.02 | [6] -0.164 | volasertib -0.021 | [2] -0.059 | sotrastaurin 0.141 | Tubastatin A -0.088 | [3] -0.028 | defactinib -0.002 | encorafenib 0.03 | [7] 0.054 | alisertib 0.216 | [5] 0.021 | gefitinib 0.215

TK1 (UniProt K7ERV3)
inactive: vemurafenib -0.001 | barasertib 0.072 | [6] -0.105 | [2] 0.049 | [8] -0.102 | [9] 0.068 | saracatinib 0.089 | sotrastaurin -0.147 | alvocidib -0.028 | Tubastatin A 0.118 | [3] -0.002 | defactinib -0.024 | [4] 0.121 | encorafenib -0.199 | [7] 0.006 | alisertib -0.283 | gefitinib 0.214

UBXN2B (UniProt Q14CS0)
Sequence of UniProt Q14CS0 (Q14CS0 whole entry, looked up): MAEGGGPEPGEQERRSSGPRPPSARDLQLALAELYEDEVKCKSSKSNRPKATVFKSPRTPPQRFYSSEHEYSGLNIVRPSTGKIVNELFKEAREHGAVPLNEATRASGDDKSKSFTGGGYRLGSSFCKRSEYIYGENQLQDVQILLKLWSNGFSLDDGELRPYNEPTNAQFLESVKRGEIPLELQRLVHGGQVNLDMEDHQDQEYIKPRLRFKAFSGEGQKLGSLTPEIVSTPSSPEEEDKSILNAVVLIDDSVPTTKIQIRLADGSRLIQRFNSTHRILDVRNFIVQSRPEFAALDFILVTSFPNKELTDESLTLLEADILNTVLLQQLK
inactive: vemurafenib 0.148 | [1] 0.049 | barasertib 0.147 | [6] 0.065 | volasertib -0.066 | [2] -0.035 | [8] -0.142 | [9] 0.074 | saracatinib -0.068 | alvocidib -0.123 | Tubastatin A -0.001 | [3] -0.046 | defactinib 0.07 | [4] -0.018 | encorafenib -0.037 | [7] 0.069 | alisertib 0.174 | [5] -0.114 | gefitinib 0.008

TNKS (UniProt O95271)
inactive: vemurafenib -0.035 | [1] 0.124 | [6] 0.055 | volasertib -0.11 | [2] 0.027 | [8] 0.207 | [9] -0.092 | saracatinib -0.007 | sotrastaurin 0.021 | alvocidib -0.223 | Tubastatin A -0.087 | [3] 0.04 | defactinib -0.013 | [4] -0.031 | encorafenib -0.078 | [7] 0.022 | alisertib -0.002 | [5] -0.072 | gefitinib -0.069
